HttQ103 aggreg: reduces HttQ103-GFP aggregates in PC12 cells; PC12 HttQ103-GFP aggregates, Acumen cytometry, 40 h; Potency, µM (highest dose often 46.1 µM), for the others: at the top dose activity change, negative = inhibition, actives largely listed as inhibitors; 220,000 compounds, 1.1% hits; further: potency means the concentration at half of the fitted maximal effect; on the % scale 0 is the no-effect control and ±100 the full control effect; nearly all actives have a fitted effect of over 60% in size
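PC12/HTTQ103-GFP, ecdysone-inducible; teb 100 nM; cpd qHTS titration; GFP aggregates read on laser cytometer, Ex 488/Em 500-530 nm.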
IMPase Li cell: membrane-permeable IMPase blocker, potentiated with lithium; CHO-M1 cells, IP1 TR-FRET (IP-One), carbachol + lithium; Potency, µM (series often up to 59.4 µM), for inactives: at the top dose activity, negative = IMPase inhibition, most hits filed as inhibitors; 210,000 compounds, 0.35% hits; AID 1457;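 further: IP1 builds up when IMPase is blocked and the TR-FRET signal falls; potency means the concentration at half of the fitted maximal effect; plate controls were basal vehicle for no effect and high inhibitor control for full effect; nearly all actives have a fitted effect of over 50% in size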
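CHO cells stably expressing M1 receptor (2000/well, cultured 16–30 h) treated 30 min at 37C with compound plus low lithium. Cytosolic IP1 by TR-FRET (665/620 ratio and 620 channel) after 10 min lysis; AC50 by Hill fit.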
HTT ATP protect: protects HTT-Q103 PC12 cells, measured by ATP | AID 1471 | Potency, µM (series often up to 56.4 µM), for inactives: cytoprotection (ATP increase), most hits filed as activators | PC12 HTT-Q103 induced, cytoprotection, ATP luminescence, 40 h | 230,000 compounds, 0.14% hits; further: potency means the concentration at half of the fitted maximal effect; % of control where 0% means no effect; nearly all actives have a fitted effect of over 45% in size
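Rat PC12, Q103 Htt exon1-GFP fusion, ecdysone promoter; tebufenozide inducer 100 nM final; compound titration; qHTS, 1500 cells/well; ATPlite luminescent read.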
IMPase inh: membrane-permeable compound that blocks inositol monophosphatase. CHO-M1 cells, IP1 accumulation, HTRF TR-FRET ratio. inhibition (IP1 accumulation), % at 46.1 µM. 120,000 tested, under 10 active. P97697; active means well fitted curve in the direction sought with a large enough effect in the signal ratio, not every such curve was filed as active; inconclusive means small, poorly fitted or top-dose-only effect, or a change in a side signal; inactive means no such curve, though single readings can be large or run the other way; the % refers to the signal ratio;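 further: cells stimulated with carbachol in lithium chloride buffer; plate controls were DMSO basal wells for no effect and reference inhibitor wells for full effect; higher means more IMPase inhibition seen as more IP1 and lower FRET ratio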
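Elevated IP1 in lysates lowers TR-FRET signal (665/620 ratio and 620 channel reported). Cells were CHO-M1, given carbachol (50 uM as added) plus 50mM LiCl, pH 7.4, 30 min, 37C; compounds titrated up to 46 uM; AC50 by Hill equation.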
ALDH1A1 inh: blocks purified human ALDH1A1 activity. P00352. Purified ALDH1A1, NADH fluorescence, propionaldehyde substrate. 220,000 compounds, 7.3% hits. Potency, µM (doses to about 75.3 µM), for the others: top-dose activity, negative = inhibition, actives largely listed as inhibitors; active means well fitted inhibition curve with a large enough effect, not every such curve was filed as active; inconclusive means small, poorly fitted or top-dose-only effect, or another doubt; inactive means no such curve, though single readings can be large or run the other way;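 further: potency means the concentration at half of the fitted maximal effect; plate controls were no enzyme wells and a reference inhibitor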
Target sequence (P00352 whole entry, looked up): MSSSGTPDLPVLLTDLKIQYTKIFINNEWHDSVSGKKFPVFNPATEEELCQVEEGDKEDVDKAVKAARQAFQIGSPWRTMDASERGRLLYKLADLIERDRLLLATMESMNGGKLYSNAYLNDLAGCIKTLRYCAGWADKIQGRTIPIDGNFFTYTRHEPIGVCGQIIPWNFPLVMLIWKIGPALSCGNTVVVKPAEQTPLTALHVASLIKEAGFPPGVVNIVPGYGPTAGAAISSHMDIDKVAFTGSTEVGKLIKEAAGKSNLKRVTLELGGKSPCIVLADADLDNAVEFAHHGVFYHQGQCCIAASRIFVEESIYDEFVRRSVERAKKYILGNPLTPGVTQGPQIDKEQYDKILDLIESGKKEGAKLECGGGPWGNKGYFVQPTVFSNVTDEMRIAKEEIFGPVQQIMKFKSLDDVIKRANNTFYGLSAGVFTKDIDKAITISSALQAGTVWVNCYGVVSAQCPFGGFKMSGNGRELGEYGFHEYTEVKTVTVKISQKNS
HPGD block: HPGD (human) dehydrogenase inhibition | P15428 | purified HPGD, NADH fluorescence kinetic, PGE2 substrate | Potency, µM, for inactives: at the highest dose activity change, negative = inhibition, actives largely listed as inhibitors | 150,000 compounds, 4.3% hits; active means well fitted inhibition curve with a large enough effect, not every such curve was filed as active; inconclusive means small, poorly fitted or top-dose-only effect, or another doubt; inactive means no such curve, though single readings can be large or run the other way; further: potency means the concentration at half of the fitted maximal effect; on the % scale 0 is the no-effect control and ±100 the full control effect
Target sequence (P15428 whole entry, looked up): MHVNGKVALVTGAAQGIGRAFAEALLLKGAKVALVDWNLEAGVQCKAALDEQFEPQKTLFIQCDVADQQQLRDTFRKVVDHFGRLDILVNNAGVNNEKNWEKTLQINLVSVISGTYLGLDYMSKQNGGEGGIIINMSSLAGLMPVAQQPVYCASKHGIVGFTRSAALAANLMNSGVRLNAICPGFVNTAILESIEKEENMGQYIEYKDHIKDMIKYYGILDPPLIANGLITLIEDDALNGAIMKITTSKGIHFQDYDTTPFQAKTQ
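NADH formation kinetics: reaction with 30 uM PGE2 and 1 mM NAD+ (final), 20 nM enzyme, Tris-HCl pH 8 with Tween 20, after 15 min compound preincubation at room temperature. Fluorescence change, last versus first of five reads.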
* marks the source's active call; other numbers are inactive results; [ ] = another dose, or the depositor's remark. In the library only some 9.4% were active in any assay of this set; here they are far more common. Unless noted, the call rests on the fitted dose curve; in most records, active means well fitted curve in the direction sought with a large enough effect; inconclusive means small, poorly fitted or top-dose-only effect, or another doubt; inactive means no such curve, though single readings can be large; an effect the other way counts as inactive or inconclusive.

Screening COc1cc2c(=O)n(Cc3ccco3)c(=O)n(CC(=O)c3cccc(Br)c3)c2cc1OC returned HttQ103 aggreg 8%, IMPase Li cell inconclusive, HTT ATP protect -19%, IMPase inh 3, ALDH1A1 inh 1.1µM* and HPGD block -6%.
For CC1CCN(C(=O)c2ccc3c(c2NCCO)C(=O)c2ccccc2C3=O)CC1 the results were HttQ103 aggreg -19%, IMPase Li cell 30%[38.3 µM], HTT ATP protect -10%, IMPase inh inconclusive, ALDH1A1 inh inconclusive and HPGD block 22µM*.
C=CCOn1c(=O)c(-c2ccc(OC)c(OC)c2)[n+]([O-])c2ccccc21 was read as HttQ103 aggreg 3%, IMPase Li cell 18%[38.3 µM], HTT ATP protect -21%, IMPase inh 1, ALDH1A1 inh inconclusive and HPGD block -28%.
Screening CCN(CC)CCCn1c(-c2ccccc2)nc2c(N3CCOCC3)nc(C)nc21 returned IMPase Li cell 0%, HTT ATP protect inconclusive, ALDH1A1 inh inconclusive and HPGD block inconclusive.
Screening CC(C)N1C(=O)C(O)(C2COC(C)(C)CC2=O)c2ccccc21 (configuration not stated) returned HttQ103 aggreg 16%[9.22 µM], IMPase Li cell -4%, HTT ATP protect 28%[10 µM] and ALDH1A1 inh inconclusive.
`Cn1c(N/N=C/c2c[nH]c3ccccc23)nc2ccccc21` gave HttQ103 aggreg -9%, IMPase Li cell -29%[38.3 µM], HTT ATP protect -83%, IMPase inh 16, ALDH1A1 inh 16µM* and HPGD block inconclusive.
Cc1[nH]c2ccccc2c1C(=O)CN1CCCCC1C (configuration not stated) was read as HttQ103 aggreg 28%[9.22 µM], IMPase Li cell 14%[38.3 µM], HTT ATP protect 12%, IMPase inh -1, ALDH1A1 inh 20µM* and HPGD block -19%.
`CCn1c(C(=O)N2CCC(C(=O)NCc3cccs3)CC2)cc2sccc21` gave HttQ103 aggreg -3%, IMPase Li cell 0%[38.3 µM], HTT ATP protect -34%, IMPase inh 4, ALDH1A1 inh -8% and HPGD block -4%.
Screening O=C(O)/C=C/C(=O)Nc1ccc2c(c1)C(=O)c1ccccc1C2=O returned HttQ103 aggreg 5%[9.22 µM] and HTT ATP protect 5%[10 µM].
COC(=O)c1cc(C)sc1NC(=S)N1CCN(CCc2ccccc2)CC1 was read as HttQ103 aggreg -1%, IMPase Li cell 8%, HTT ATP protect 2%[10 µM] and ALDH1A1 inh 14µM*.
Screening COc1ccc(-c2nn(CCC#N)cc2C=C(C#N)C#N)cc1 returned HttQ103 aggreg -7%[9.22 µM] and HTT ATP protect -4%[10 µM].
`Cc1cccc(NCCC(=O)c2ccc(Br)cc2)c1` gave HttQ103 aggreg 2%, IMPase Li cell 25%[38.3 µM], HTT ATP protect 2%, IMPase inh 2, ALDH1A1 inh 0.79µM* and HPGD block -10%.
`C=CCn1c(SCC(=O)c2cc(C)n(CCOC)c2C)nc2sc(C)c(C)c2c1=O` gave HttQ103 aggreg 0%, IMPase Li cell 35%[38.3 µM], HTT ATP protect 1%, IMPase inh 4, ALDH1A1 inh 25µM* and HPGD block inconclusive.
Screening O=CN1CCc2scc[n+]2-c2ccccc21 returned HttQ103 aggreg 29%, IMPase Li cell 1%, HTT ATP protect 0%[10 µM], IMPase inh -1, ALDH1A1 inh 14µM* and HPGD block -11%.
Screening COc1ccccc1-c1cc(C(=O)NCc2cccs2)no1 returned HttQ103 aggreg -7%, IMPase Li cell -5%[38.3 µM], HTT ATP protect -13%, IMPase inh 7, ALDH1A1 inh inconclusive and HPGD block 14µM*.
Clc1ccc(-c2nc3sccn3c2/C=N/OCc2ccc(Cl)c(Cl)c2)cc1 was read as IMPase Li cell -7%, HTT ATP protect -9% and ALDH1A1 inh 6%.
For COc1ccc(N/C(C)=C2/C(=O)C(=O)N(CCO)C2c2ccc([N+](=O)[O-])cc2)cc1 (configuration not stated) the results were HttQ103 aggreg 3%, IMPase Li cell 17%[38.3 µM], HTT ATP protect 20%, IMPase inh 7, ALDH1A1 inh 11µM* and HPGD block -6%.
For O=C(O)c1ccccc1C(=O)N1CCN(c2ccccc2)CC1 the results were HttQ103 aggreg -2%, IMPase Li cell -27%[38.3 µM], HTT ATP protect 13%[10 µM], IMPase inh -1, ALDH1A1 inh 16µM* and HPGD block -12%.
C/C=C1/NN(CCCN2CCN(c3cccc(Cl)c3)CC2)C(=O)N1CCOc1ccccc1 was read as HttQ103 aggreg -5%, IMPase Li cell 22%, HTT ATP protect -58%, ALDH1A1 inh -3% and HPGD block -5%.
`CC(=O)OCC(=O)Nc1ccc(Cl)cc1Cl` gave HttQ103 aggreg -10%, IMPase Li cell -8%[38.3 µM], HTT ATP protect 3%[10 µM], IMPase inh 6, ALDH1A1 inh 1% and HPGD block 20µM*.
C[N+](C)(C)CC(=O)N/N=C\c1c(O)ccc2ccccc12 was read as IMPase Li cell 2%, HTT ATP protect -7%[10 µM], ALDH1A1 inh 11%[13.5 µM] and HPGD block -6%.
For Cn1c(C(=O)OCC(=O)NCC2CCCO2)cc2sccc21 (configuration not stated) the results were HttQ103 aggreg 2%, IMPase Li cell 2%, HTT ATP protect -3%[10 µM], IMPase inh -5, ALDH1A1 inh -23% and HPGD block 16µM*.
Screening CCOC(=O)c1c(NC(=O)CS(=O)(=O)c2cn(CC)c3ccccc23)sc2c1CCCCC2 returned HttQ103 aggreg -2%, IMPase Li cell 5%, ALDH1A1 inh 10µM* and HPGD block -10%.
COC(=O)C1CCN(C(c2cc(OC)c(OC)c(OC)c2)c2sc3nc(C)nn3c2O)CC1 (configuration not stated) was read as HttQ103 aggreg 19%, IMPase Li cell 13%[38.3 µM], HTT ATP protect -8%, IMPase inh 6, ALDH1A1 inh -6% and HPGD block -4%.
For Cc1cccc(NC(=O)c2ccccc2NC(=O)C2CCCCC2)c1C the results were HttQ103 aggreg inconclusive, IMPase Li cell -15%[38.3 µM], HTT ATP protect -14%, IMPase inh -12, ALDH1A1 inh inconclusive and HPGD block 2.5µM*.
For [S-]C(=Nc1ccc(Cl)cc1)N[n+]1ccccc1 the results were HttQ103 aggreg 3%, IMPase Li cell -5%, ALDH1A1 inh 4% and HPGD block 6.3µM*.
Screening O=C(NCCc1c[nH]c2ccccc12)C(=O)NCC(c1cccnc1)N1CCN(c2ccccc2)CC1 (configuration not stated) returned HttQ103 aggreg 3.5µM*, IMPase Li cell 2%, ALDH1A1 inh 14% and HPGD block -2%.
CCCC(=O)Nc1ccc(NC(=S)NC(=O)c2cccs2)cc1 was read as HttQ103 aggreg 27%[9.22 µM], IMPase Li cell 9%, HTT ATP protect -3%[10 µM] and ALDH1A1 inh -8%.
For O=C(COC(=O)c1cccc(C(F)(F)F)c1)NCc1ccc(Cl)cc1 the results were HttQ103 aggreg 14%, IMPase Li cell -1%, HTT ATP protect 20%[10 µM], ALDH1A1 inh 17% and HPGD block 14µM*.
